Results from the supplement of paper PMC10849652.
Targets with a hit are over-represented here; the source holds about 7,900 in all. About 0.6% of all pairs of compound and target were hits.

Columns and labels:
Experiment in all cases: log2 fold change, soluble protein after heating vs DMSO (PISA); higher = thermal stabilisation; K562 cells, 10 uM, 30 min; active = over 0.2 and 3.5 SD of the protein, either way, in both replicates (recomputed)
[1] = compound: CC1=C(C=C(C=C1)NC(=O)C2=CC(=CC=C2)C(C)(C)C#N)NC3=CC4=C(C=C3)N=CN(C4=O)C
Outline: (§1)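 K562 cells at 2×10^6 cells/mL were exposed to 10 μM compound for 30 min, then aliquots were heated for 3 min across 48°C-58°C, pooled, and extracted in PBS containing 0.5% NP-40 at 4°C. The supernatant after 21,000xg for 90 min was taken as soluble protein and measured by TMTpro 16plex LC-MS/MS with channel sums equalised. Thermal stability is reported relative to control samples, with values from duplicates. Fold changes are given on a log2 scale.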

[2] = compound: CC1=C(C=C(C=C1)NC(=O)C2=CC(=CC=C2)N(C)C)NC(=O)C3=CC=C(C=C3)O
Outline: as §1

[3] = compound: CC1=CC=C(C=C1)SC2=C3C=C(SC3=CN=C2)C(=O)N
Outline: as §1

[4] = compound: CC1=NC(=CC=C1)C2=C(N=C(N2)C(C)(C)C)C3=CC4=NC=CN=C4C=C3
Outline: as §1

Nexturastat A = compound: CCCCN(Cc1ccc(C(=O)NO)cc1)C(=O)Nc1ccccc1 [Nexturastat A]
Outline: as §1

vemurafenib = compound: CCCS(=O)(=O)Nc1ccc(F)c(C(=O)c2c[nH]c3ncc(-c4ccc(Cl)cc4)cc23)c1F [vemurafenib]
Outline: as §1

[5] = compound: CCCS(=O)(=O)Nc1ccc(F)c(C(=O)c2c[nH]c3ncc(Cl)cc23)c1F
Outline: as §1

[6] = compound: CCCc1cc(C)[nH]c(=O)c1CNC(=O)c1cc(-c2ccnc(N3CCN(C)CC3)c2)cc2c1cnn2C(C)C
Outline: as §1

givinostat = compound: CCN(CC)Cc1ccc2cc(COC(=O)Nc3ccc(C(=O)NO)cc3)ccc2c1 [givinostat]
Outline: as §1

barasertib = compound: CCN(CCCOc1ccc2c(Nc3cc(CC(=O)Nc4cccc(F)c4)[nH]n3)ncnc2c1)CCOP(=O)(O)O [barasertib]
Outline: as §1

[7] = compound: CC[C@@H]1C(=O)N(C)c2cnc(Nc3ccc(C(=O)NC4CCN(C)CC4)cc3OC)nc2N1C1CCCC1
Outline: as §1

volasertib = compound: CC[C@@H]1C(=O)N(C)c2cnc(Nc3ccc(C(=O)N[C@H]4CC[C@H](N5CCN(CC6CC6)CC5)CC4)cc3OC)nc2N1C(C)C [volasertib]
Outline: as §1

[8] = compound: CC[C@H](C)N1C=C(C2=C(C=C(C=C21)C3=CN=C(C=C3)N4CCNCC4)C(=O)NCC5=C(C=C(NC5=O)C)C)C
Outline: as §1

epoxomicin = compound: CC[C@H](C)[C@@H](C(=O)N[C@@H]([C@@H](C)O)C(=O)N[C@@H](CC(C)C)C(=O)[C@]1(CO1)C)NC(=O)[C@H]([C@@H](C)CC)N(C)C(=O)C [epoxomicin]
Outline: as §1

[9] = compound: CCn1c(C(=O)N(C2CC2)C2CC2)cc2c3c(ncn3C)c(Nc3cc(C)n(C)n3)nc21
Outline: as §1

[10] = compound: CCn1cc(-c2ccnc3[nH]c(-c4cccc(CN(C)C)c4)cc23)c(-c2ccc(NC(=O)N(C)C)cc2)n1
Outline: as §1

[11] = compound: CN(C)CC(=O)Nc1ccc2[nH]c(=O)c3ccccc3c2c1
Outline: as §1

rosiglitazone = compound: CN(CCOC1=CC=C(C=C1)C[C@H]2C(=O)NC(=O)S2)C3=CC=CC=N3 (racemic) [rosiglitazone]
Outline: as §1

[12] = compound: CN1C2=C(C3=C1C(=O)N(N=C3)CC4=CC(=CC=C4)N)SC(=C2)S(=O)C
Outline: as §1

[13] = compound: CN1CCC(CNc2ccc3ncc(-c4cccc(OC(F)(F)F)c4)n3n2)CC1
Outline: as §1

Measured: log2 fold change

KIFBP (UniProt Q96EK5)
UniProt Q96EK5, sequence (Q96EK5 whole entry, looked up): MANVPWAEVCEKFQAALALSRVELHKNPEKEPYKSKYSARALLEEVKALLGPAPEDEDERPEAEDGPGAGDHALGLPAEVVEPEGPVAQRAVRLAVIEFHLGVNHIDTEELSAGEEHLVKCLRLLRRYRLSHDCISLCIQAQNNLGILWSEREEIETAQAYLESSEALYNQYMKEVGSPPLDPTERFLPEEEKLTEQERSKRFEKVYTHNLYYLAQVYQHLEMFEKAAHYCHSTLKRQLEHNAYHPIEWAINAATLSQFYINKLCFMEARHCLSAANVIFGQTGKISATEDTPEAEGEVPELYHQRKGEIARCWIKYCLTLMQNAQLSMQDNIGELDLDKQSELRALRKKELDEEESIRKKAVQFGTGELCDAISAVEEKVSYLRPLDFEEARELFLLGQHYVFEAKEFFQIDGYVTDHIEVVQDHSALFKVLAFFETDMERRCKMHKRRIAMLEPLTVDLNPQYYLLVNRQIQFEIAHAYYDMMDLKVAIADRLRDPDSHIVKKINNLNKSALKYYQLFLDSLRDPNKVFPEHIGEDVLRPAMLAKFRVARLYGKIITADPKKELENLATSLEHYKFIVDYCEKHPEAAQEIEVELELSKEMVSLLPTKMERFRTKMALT
active: volasertib -0.333
inactive: [1] 0.019 | [2] 0.034 | [3] 0.052 | [4] 0.027 | Nexturastat A -0.107 | vemurafenib 0.067 | [5] 0.093 | [6] -0.013 | givinostat -0.004 | barasertib 0.022 | [7] -0.007 | [8] 0.11 | epoxomicin -0.035 | [9] -0.036 | [10] 0.017 | [11] 0.038 | rosiglitazone 0.11 | [12] 0.095 | [13] -0.046

KPNB1 (UniProt Q14974)
UniProt Q14974, sequence (Q14974 whole entry, looked up): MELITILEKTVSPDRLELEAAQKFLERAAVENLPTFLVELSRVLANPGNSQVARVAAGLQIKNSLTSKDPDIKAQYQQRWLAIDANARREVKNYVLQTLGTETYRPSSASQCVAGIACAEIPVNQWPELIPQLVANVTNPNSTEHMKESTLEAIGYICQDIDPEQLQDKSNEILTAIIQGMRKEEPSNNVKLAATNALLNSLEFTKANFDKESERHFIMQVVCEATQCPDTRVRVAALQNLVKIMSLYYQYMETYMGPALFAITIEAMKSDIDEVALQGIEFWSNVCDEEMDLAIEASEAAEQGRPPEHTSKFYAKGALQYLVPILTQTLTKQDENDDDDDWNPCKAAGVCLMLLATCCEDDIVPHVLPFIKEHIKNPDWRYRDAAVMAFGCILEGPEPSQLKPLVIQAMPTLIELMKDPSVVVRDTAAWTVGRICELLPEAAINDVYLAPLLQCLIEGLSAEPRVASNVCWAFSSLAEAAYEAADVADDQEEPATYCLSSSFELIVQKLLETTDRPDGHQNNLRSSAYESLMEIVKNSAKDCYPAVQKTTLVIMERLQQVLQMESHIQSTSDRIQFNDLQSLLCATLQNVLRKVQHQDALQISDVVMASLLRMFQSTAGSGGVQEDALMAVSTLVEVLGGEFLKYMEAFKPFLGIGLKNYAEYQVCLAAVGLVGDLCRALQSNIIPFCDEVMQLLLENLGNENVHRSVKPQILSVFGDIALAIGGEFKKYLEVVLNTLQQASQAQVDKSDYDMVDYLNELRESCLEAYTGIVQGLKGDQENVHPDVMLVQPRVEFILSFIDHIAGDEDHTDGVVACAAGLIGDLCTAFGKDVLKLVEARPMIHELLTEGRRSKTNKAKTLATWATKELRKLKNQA
inactive: [1] 0.049 | [2] -0.041 | [3] 0 | [4] -0.015 | Nexturastat A 0.119 | vemurafenib 0.07 | [5] 0.076 | [6] 0.052 | givinostat 0.085 | barasertib 0.02 | [7] -0.105 | [8] 0.04 | epoxomicin 0.04 | [9] 0.009 | [10] 0.016 | [11] 0.048 | rosiglitazone 0.027 | [12] 0.102 | [13] -0.212
active: volasertib -0.432

IRAK4 (UniProt Q9NWZ3)
UniProt Q9NWZ3, sequence (Q9NWZ3 whole entry, looked up): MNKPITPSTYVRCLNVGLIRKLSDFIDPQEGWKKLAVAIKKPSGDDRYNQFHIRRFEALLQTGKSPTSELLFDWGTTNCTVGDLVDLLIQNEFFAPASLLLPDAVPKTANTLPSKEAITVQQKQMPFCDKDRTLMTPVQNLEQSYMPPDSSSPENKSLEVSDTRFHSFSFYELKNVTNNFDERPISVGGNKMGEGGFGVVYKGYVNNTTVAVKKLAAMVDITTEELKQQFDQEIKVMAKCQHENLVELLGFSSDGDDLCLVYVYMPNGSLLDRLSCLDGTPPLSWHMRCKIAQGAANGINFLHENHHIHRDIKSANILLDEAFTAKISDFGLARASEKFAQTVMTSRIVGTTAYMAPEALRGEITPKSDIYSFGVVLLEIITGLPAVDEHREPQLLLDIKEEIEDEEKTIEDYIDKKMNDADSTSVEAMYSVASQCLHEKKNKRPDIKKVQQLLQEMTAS
inactive: [1] 0.006 | [2] -0.039 | [3] 0 | [4] 0.03 | Nexturastat A 0.009 | vemurafenib 0.041 | [5] 0.068 | [6] -0.003 | givinostat 0.062 | barasertib 0.024 | [7] -0.138 | volasertib -0.299 | [8] 0.048 | epoxomicin 0.038 | [9] -0.092 | [10] -0.033 | [11] 0.061 | rosiglitazone 0.042 | [12] 0.029 | [13] 0.013

IGFBP4 (UniProt P22692)
UniProt P22692, sequence (P22692 whole entry, looked up): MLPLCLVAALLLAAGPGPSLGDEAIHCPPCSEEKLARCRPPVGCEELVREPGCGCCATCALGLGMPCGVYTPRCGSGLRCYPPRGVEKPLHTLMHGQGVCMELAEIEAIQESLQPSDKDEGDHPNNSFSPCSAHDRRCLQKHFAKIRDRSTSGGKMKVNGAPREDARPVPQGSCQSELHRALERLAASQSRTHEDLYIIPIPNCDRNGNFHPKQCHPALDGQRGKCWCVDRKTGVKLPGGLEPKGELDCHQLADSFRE
inactive: [1] 0.044 | [2] 0.207 | [3] 0.026 | [4] 0.003 | Nexturastat A 0.019 | vemurafenib 0.084 | [5] -0.08 | [6] -0.193 | givinostat -0.007 | barasertib 0.013 | [7] -0.22 | volasertib -0.07 | [8] -0.092 | epoxomicin -0.187 | [9] -0.045 | [10] 0.173 | [11] -0.049 | rosiglitazone 0.13 | [12] 0.023 | [13] -0.033

LBR (UniProt Q14739)
UniProt Q14739, sequence (Q14739 whole entry, looked up): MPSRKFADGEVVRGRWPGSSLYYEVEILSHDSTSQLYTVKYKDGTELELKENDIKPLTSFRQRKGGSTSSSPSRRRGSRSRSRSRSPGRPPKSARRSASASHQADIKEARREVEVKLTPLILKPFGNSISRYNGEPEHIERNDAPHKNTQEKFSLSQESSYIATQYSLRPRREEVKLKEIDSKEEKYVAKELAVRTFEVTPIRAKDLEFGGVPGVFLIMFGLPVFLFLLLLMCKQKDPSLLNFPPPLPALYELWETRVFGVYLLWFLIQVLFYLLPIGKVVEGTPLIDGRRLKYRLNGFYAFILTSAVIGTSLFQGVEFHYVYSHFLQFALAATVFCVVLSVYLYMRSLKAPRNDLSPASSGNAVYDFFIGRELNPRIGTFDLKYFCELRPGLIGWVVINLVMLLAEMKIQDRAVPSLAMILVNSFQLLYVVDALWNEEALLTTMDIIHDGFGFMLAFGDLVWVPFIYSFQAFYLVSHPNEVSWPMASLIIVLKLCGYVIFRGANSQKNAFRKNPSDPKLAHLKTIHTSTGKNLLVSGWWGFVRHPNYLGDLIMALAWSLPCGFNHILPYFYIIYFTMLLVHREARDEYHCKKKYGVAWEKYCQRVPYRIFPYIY
inactive: [1] 0.045 | [2] -0.035 | [3] -0.002 | [4] 0.045 | Nexturastat A -0.108 | vemurafenib 0.063 | [5] 0.05 | [6] -0.009 | givinostat 0.125 | barasertib 0.024 | [7] -0.036 | [8] 0.051 | epoxomicin 0.022 | [9] -0.012 | [10] -0.071 | [11] 0.056 | rosiglitazone 0.086 | [12] -0.026 | [13] 0.099
active: volasertib 0.552

LEMD3 (UniProt Q9Y2U8)
UniProt Q9Y2U8, sequence (Q9Y2U8 whole entry, looked up): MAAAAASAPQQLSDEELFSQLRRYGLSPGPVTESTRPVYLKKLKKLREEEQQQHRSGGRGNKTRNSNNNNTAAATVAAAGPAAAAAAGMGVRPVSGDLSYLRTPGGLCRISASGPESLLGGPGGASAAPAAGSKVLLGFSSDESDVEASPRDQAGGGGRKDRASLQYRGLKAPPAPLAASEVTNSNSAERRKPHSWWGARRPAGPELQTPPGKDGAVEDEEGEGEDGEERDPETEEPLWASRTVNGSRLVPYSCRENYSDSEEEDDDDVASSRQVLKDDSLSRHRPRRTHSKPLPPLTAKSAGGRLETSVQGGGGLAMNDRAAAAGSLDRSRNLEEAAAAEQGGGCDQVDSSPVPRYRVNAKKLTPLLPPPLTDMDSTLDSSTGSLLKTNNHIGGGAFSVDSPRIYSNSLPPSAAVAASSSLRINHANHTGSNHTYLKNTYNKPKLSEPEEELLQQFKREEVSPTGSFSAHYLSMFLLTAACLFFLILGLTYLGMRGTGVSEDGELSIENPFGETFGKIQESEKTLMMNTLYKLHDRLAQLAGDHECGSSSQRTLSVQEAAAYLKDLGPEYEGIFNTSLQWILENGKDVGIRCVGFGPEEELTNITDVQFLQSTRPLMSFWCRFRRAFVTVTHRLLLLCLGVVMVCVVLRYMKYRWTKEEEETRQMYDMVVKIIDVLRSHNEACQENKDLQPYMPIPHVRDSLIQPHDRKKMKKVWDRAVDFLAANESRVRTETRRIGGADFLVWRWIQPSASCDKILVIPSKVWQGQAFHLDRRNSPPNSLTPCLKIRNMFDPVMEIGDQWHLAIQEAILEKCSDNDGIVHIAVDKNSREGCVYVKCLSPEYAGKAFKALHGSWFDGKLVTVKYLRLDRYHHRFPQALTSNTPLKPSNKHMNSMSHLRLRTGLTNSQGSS
active: volasertib -0.324
inactive: [1] -0.066 | [2] -0.071 | [3] -0.005 | [4] -0.017 | Nexturastat A 0.026 | vemurafenib 0.056 | [5] 0.005 | [6] 0.054 | givinostat 0.077 | barasertib 0.023 | [7] -0.096 | [8] -0.063 | epoxomicin 0.095 | [9] -0.076 | [10] 0.003 | [11] 0.123 | rosiglitazone -0.03 | [12] -0.016 | [13] -0.081

IGF2R (UniProt P11717)
active: [7] -1.09 | volasertib -0.875 | [13] -0.607
inactive: [1] -0.039 | [2] -0.016 | [3] 0.037 | [4] -0.004 | Nexturastat A 0.014 | vemurafenib -0.022 | [5] -0.007 | [6] -0.036 | givinostat -0.018 | barasertib 0.002 | [8] -0.033 | epoxomicin 0.002 | [9] 0.018 | [10] -0.013 | [11] -0.023 | rosiglitazone -0.024 | [12] -0.013

MGST1 (UniProt P10620)
UniProt P10620, sequence (P10620 whole entry, looked up): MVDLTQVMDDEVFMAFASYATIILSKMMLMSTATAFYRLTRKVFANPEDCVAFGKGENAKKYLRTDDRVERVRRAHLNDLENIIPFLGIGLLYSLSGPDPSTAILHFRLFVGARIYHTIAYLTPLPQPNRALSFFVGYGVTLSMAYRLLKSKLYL
inactive: [1] 0.062 | [2] 0.044 | [3] -0.017 | [4] 0.017 | Nexturastat A -0.07 | vemurafenib 0.067 | [5] -0.007 | [6] -0.093 | givinostat -0.027 | barasertib -0.035 | [7] 0.037 | volasertib 0.039 | [8] -0.043 | epoxomicin 0.003 | [9] -0.025 | [10] -0.158 | [11] 0.012 | rosiglitazone -0.037 | [12] -0.079 | [13] 0.086
